Laboratory results published in PubChem BioAssay (Tox21).
Several values for one entry are separate records, joined by “and”; a condition that tells them apart may be missing. Identical values can stand only once. Results filed as inconclusive are left out. A call without a number means that no potency is given here. The source holds several records for some structures; these can differ, active in one and inactive in another. Activity calls are given as the source filed them. Unless noted, calls come from the whole dose curve; as a rule, active = well fitted curve in the direction sought with a large enough effect in the repeat runs; inconclusive = weak or mixed curves; inactive = no such curve, though single readings can be large; an effect the other way counts as inactive or inconclusive.

Tests used:
[1] = Human pregnane X receptor (PXR) small molecule agonists, qHTS cell viability counter screen (AID 1346977); note: nearly all actives have a fitted effect of over 50% in size; note: potency is the fitted concentration of half-maximal effect
How it was run: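 Viability counter screen: CellTiter-Fluor signal in PXR-Luc HepG2 cells, 24hr compound exposure, 37C, 5% CO2.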

[2] = Caspase-3/7 induction in HepG2 cells by small molecules, qHTS assay (AID 1346978); note: nearly all actives have a fitted effect of over 15% in size; note: potency is the fitted concentration of half-maximal effect
How it was run: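 Caspase-3/7 induction was measured by Caspase-Glo 3/7 luminescence (30 min, room temperature) after a 17 hr compound exposure of wild-type HepG2 cells seeded at 2,000 per well and pre-incubated 5 hr.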

[3] = Caspase-3/7 induction in CHO-K1 cells by small molecules, qHTS cell viability counter screen (AID 1346979); note: nearly all actives have a fitted effect of over 35% in size; note: potency is the fitted concentration of half-maximal effect
How it was run: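 Viability readout by fluorescence (CellTiter-Fluor) on wild-type CHO-K1 cells exposed for 16hr at 37C and 5% CO2 to compounds delivered in DMSO; reagent incubated 1hr before reading.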

[4] = Caspase-3/7 induction in HepG2 cells by small molecules, qHTS cell viability counter screen (AID 1346981); note: nearly all actives have a fitted effect of over 30% in size; note: potency is the fitted concentration of half-maximal effect
How it was run: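 Wild-type HepG2 cells, 2,000/well, settled 5 hr at 37 C, 5% CO2 before compound addition. Viability read by CellTiter-Fluor fluorescence, reagent added after 16 hr compound exposure, then 1 hr at 37C, in the same wells as the caspase read.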

[5] = target: Nuclear receptor subfamily 1 group I member 2 (Homo sapiens) (UniProt O75469); test: Human pregnane X receptor (PXR) small molecule agonists, qHTS assay (AID 1346982); note: nearly all actives have a fitted effect of over 35% in size; note: potency is the fitted concentration of half-maximal effect
Sequence of Nuclear receptor subfamily 1 group I member 2 (Homo sapiens) (O75469 whole entry, looked up): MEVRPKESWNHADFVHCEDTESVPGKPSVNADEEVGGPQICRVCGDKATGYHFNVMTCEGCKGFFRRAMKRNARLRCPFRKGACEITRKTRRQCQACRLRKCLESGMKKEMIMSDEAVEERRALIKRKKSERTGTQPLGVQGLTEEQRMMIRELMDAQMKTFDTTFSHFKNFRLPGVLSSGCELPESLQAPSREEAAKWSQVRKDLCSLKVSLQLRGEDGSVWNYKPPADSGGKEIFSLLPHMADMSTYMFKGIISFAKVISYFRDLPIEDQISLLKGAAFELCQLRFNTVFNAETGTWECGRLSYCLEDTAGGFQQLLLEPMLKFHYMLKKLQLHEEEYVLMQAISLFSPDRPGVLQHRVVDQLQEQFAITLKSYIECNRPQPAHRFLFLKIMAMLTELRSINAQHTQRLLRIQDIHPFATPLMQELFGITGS
How it was run: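 PXR-Luc HepG2 reporter cells (CYP3A4-driven luciferase) in 5% charcoal-stripped FBS medium, plated 5 h before compound addition, then treated 24 h at 37C. Luciferase read by ONE-Glo luminescence after 30 min at room temperature.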

[6] = target: Cytochrome P450 2D6 (Homo sapiens) (UniProt P10635); test: Cytochrome P450 Family 2 Subfamily D Member 6 (CYP2D6) small molecule antagonists: luciferase reporter qHTS assay (AID 1671196); note: nearly all actives have a fitted effect of over 50% in size; note: potency is the fitted concentration of half-maximal effect
Sequence of Cytochrome P450 2D6 (Homo sapiens) (P10635 whole entry, looked up): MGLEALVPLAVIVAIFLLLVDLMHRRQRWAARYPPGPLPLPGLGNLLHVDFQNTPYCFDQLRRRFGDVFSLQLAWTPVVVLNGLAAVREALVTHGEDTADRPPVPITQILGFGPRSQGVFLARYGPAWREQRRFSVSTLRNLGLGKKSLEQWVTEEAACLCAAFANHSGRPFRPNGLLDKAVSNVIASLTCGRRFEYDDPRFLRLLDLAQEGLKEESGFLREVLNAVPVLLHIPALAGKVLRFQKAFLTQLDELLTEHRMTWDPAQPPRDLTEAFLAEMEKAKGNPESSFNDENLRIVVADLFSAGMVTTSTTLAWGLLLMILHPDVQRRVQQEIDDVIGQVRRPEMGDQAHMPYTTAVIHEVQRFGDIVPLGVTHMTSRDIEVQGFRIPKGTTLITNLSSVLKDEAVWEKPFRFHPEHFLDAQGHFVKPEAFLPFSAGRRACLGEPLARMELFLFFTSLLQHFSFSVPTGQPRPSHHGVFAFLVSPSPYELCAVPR
How it was run: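 Cell-free P450-Glo system: CYP2D6 with proluciferin substrate was pre-incubated with compound for 10 min, then reacted with NADPH regeneration for 1 h at room temperature. Luciferin product was detected after 20 min, and data were reported as relative luminescence units.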

[7] = target: Cytochrome P450 2C19 (Homo sapiens) (UniProt P33261); test: Cytochrome P450 Family 2 Subfamily C Member 19 (CYP2C19) small molecule antagonists: luciferase reporter qHTS assay (AID 1671197); note: nearly all actives have a fitted effect of over 65% in size; note: potency is the fitted concentration of half-maximal effect
Sequence of Cytochrome P450 2C19 (Homo sapiens) (P33261 whole entry, looked up): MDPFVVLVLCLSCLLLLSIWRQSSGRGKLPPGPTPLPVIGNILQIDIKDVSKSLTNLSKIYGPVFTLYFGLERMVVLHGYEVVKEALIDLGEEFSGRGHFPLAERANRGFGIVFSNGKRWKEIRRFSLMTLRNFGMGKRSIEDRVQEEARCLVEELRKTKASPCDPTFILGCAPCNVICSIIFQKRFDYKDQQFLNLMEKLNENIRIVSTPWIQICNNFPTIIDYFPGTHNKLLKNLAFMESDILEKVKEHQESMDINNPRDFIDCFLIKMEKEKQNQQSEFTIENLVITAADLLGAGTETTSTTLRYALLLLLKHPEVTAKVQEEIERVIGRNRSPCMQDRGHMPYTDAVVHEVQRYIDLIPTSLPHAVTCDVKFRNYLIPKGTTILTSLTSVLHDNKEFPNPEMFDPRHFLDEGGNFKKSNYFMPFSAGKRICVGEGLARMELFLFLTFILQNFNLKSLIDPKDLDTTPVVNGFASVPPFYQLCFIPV
How it was run: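 CYP2C19 P450-Glo, 1536-well qHTS. Cpd + enzyme/proluciferin substrate 10 min RT; + NADPH regen, 37C 1 h; stop with luciferin detection reagent, 20 min RT, luminescence (RLU). Pos ctrl ketoconazole.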

[8] = target: Cytochrome P450 2C9 (Homo sapiens) (UniProt P11712); test: Cytochrome P450 Family 2 Subfamily C Member 9 (CYP2C9) small molecule antagonists: luciferase reporter qHTS assay (AID 1671198); note: nearly all actives have a fitted effect of over 50% in size; note: potency is the fitted concentration of half-maximal effect
Sequence of Cytochrome P450 2C9 (Homo sapiens) (P11712 whole entry, looked up): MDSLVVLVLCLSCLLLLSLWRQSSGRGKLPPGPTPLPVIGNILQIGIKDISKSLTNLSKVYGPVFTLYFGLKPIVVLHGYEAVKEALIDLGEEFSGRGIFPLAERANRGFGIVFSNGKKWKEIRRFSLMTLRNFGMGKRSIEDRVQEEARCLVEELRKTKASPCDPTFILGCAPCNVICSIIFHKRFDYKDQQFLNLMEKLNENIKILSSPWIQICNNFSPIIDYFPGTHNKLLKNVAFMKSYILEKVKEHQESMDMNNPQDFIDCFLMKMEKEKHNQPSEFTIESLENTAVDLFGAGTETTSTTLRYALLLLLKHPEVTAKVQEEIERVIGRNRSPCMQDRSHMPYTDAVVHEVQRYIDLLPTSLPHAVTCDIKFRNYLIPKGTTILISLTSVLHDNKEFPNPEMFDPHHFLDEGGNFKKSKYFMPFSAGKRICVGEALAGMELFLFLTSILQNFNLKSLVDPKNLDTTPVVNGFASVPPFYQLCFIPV
How it was run: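 Enzyme-substrate mix preincubated with compound 10 min at room temperature; reaction started with NADPH regeneration solution, 1 h 37C. Luminescent luciferin product read after 20 min detection reagent.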

[9] = target: Cytochrome P450 1A2 (Homo sapiens) (UniProt P05177); test: Cytochrome P450 Family 1 Subfamily A Member 2 (CYP1A2) small molecule antagonists: luciferase reporter qHTS assay (AID 1671199); note: nearly all actives have a fitted effect of over 50% in size; note: potency is the fitted concentration of half-maximal effect
Sequence of Cytochrome P450 1A2 (Homo sapiens) (P05177 whole entry, looked up): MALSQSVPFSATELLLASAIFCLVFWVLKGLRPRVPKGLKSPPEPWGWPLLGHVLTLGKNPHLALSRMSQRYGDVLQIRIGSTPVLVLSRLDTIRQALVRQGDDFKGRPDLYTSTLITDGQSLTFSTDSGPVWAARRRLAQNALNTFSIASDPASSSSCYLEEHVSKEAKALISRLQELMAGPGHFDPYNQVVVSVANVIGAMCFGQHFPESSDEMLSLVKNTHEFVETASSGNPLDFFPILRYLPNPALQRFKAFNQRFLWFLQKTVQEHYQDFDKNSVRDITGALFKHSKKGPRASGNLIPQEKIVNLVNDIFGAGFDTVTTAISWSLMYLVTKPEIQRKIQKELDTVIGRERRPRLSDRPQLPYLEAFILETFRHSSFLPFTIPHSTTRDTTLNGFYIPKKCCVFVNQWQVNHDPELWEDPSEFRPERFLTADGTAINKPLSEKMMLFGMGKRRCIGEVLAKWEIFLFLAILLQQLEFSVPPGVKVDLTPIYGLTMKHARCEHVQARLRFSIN
How it was run: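 P450-Glo CYP1A2 enzyme–proluciferin substrate mix with compound 10 min at room temperature, then NADPH regeneration 1 h at room temperature. Luciferin detection reagent added, luminescence read after 20 min; furafylline positive control.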

[10] = target: Voltage-gated inwardly rectifying potassium channel KCNH2 (Homo sapiens) (UniProt Q12809); test: Human Ether-a-go-go-Related Gene (hERG) channel small molecule antagonists: fluorescence cell-based qHTS assay (AID 1671200); note: nearly all actives have a fitted effect of over 50% in size; note: potency is the fitted concentration of half-maximal effect
Sequence of Voltage-gated inwardly rectifying potassium channel KCNH2 (Homo sapiens) (Q12809 whole entry, looked up): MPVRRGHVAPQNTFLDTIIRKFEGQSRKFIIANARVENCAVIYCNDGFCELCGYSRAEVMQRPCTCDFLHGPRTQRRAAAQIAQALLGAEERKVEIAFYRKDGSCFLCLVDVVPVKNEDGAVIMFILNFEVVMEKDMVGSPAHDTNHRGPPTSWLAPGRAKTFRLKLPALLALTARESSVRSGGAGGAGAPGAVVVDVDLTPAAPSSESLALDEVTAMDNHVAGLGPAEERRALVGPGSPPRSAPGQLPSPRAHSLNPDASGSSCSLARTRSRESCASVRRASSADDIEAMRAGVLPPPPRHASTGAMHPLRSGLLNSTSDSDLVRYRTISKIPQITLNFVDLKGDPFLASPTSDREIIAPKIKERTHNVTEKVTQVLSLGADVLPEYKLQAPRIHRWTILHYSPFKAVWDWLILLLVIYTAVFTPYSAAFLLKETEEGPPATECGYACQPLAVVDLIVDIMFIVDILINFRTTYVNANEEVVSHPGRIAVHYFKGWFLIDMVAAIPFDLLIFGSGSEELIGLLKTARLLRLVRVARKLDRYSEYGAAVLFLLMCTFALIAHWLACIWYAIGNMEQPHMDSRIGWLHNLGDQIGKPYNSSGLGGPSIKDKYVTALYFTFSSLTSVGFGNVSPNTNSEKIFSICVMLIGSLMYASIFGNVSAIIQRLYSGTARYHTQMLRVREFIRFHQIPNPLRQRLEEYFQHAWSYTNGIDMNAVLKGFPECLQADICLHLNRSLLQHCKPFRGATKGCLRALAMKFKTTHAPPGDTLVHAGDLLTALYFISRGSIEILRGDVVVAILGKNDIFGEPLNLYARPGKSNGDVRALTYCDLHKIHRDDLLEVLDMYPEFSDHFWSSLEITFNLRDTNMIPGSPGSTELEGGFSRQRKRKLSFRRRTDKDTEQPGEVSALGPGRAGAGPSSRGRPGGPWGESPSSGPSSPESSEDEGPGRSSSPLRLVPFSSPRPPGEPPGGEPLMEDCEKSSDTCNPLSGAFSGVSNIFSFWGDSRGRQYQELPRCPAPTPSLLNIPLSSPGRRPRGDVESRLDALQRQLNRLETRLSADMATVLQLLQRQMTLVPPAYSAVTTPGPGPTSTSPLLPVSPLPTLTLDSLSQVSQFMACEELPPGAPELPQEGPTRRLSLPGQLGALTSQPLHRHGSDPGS
How it was run: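 Thallium served as the potassium surrogate; its influx into dye-loaded U2OS cells carrying the channel was measured by fluorescence over 2 min.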

[11] = target: Cytochrome P450 3A4 (Homo sapiens) (UniProt P08684); test: Cytochrome P450 Family 3 Subfamily A Member 4 (CYP3A4) small molecule antagonists: luciferase reporter qHTS assay (AID 1671201); note: nearly all actives have a fitted effect of over 50% in size; note: potency is the fitted concentration of half-maximal effect
Sequence of Cytochrome P450 3A4 (Homo sapiens) (P08684 whole entry, looked up): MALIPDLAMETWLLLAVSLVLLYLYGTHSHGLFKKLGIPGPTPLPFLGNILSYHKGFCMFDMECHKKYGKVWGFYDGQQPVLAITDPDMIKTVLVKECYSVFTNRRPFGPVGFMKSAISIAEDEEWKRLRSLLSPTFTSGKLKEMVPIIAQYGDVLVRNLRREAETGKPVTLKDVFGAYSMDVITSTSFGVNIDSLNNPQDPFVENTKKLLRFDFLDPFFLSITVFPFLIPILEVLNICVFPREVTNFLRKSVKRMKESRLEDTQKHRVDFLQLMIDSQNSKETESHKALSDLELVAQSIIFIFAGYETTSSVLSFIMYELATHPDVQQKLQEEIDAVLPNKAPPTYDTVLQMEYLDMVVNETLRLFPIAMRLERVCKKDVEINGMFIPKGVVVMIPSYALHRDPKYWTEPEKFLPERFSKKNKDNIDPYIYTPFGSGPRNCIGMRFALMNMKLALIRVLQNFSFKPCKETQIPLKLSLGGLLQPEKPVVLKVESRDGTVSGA
How it was run: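 Relative luminescence units after 20 min with luciferin detection reagent served as read-out. Beforehand, CYP3A4 turned over a proluciferin substrate for 1 h at room temperature with NADPH regeneration, following 10 min compound preincubation.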

[12] = Caspase-3/7 induction in CHO-K1 cells by small molecules, qHTS assay (AID 1346980); note: nearly all actives have a fitted effect of over 15% in size
How it was run: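 Luminescent Caspase-Glo 3/7 read (30min, room temperature) quantified apoptosis induction. Cells were wild-type CHO-K1, treated with compound for 17hr at 37 C and 5% CO2.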

[13] = target: Nuclear receptor subfamily 1 group I member 2 (Rattus norvegicus) (UniProt Q9R1A7); test: Rat pregnane X receptor (rPXR) activation by small molecules, qHTS assay (AID 1346983); conditions: rPXR luciferase reporter cells, One-Glo luminescence, 24 h; max activation: stronger effect = higher value; note: nearly all actives have a fitted effect of over 20% in size
Sequence of Nuclear receptor subfamily 1 group I member 2 (Rattus norvegicus) (Q9R1A7 whole entry, looked up): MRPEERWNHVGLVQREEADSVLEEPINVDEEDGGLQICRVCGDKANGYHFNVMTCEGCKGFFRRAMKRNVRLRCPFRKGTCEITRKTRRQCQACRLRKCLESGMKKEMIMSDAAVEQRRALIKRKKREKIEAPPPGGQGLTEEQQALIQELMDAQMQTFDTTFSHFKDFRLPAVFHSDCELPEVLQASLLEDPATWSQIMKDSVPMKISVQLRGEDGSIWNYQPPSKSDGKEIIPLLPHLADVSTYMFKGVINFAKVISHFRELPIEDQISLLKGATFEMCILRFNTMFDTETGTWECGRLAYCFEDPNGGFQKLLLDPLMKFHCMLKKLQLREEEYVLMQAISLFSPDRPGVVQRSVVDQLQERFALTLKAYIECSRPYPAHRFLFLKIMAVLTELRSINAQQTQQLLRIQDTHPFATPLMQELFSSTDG
How it was run: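 Luminescent readout (One-Glo luciferase, 30 min room temperature) followed 24 hr compound treatment at 37 C of rPXR cells plated 2,000 per well and preincubated 5hr; qHTS format with compounds delivered in DMSO.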

[14] = target: Nuclear receptor subfamily 1 group I member 2 (Homo sapiens) (UniProt O75469); test: CYP3A4 induction through human pregnane X receptor (PXR) by small molecules, qHTS assay (AID 1346984); note: nearly all actives have a fitted effect of over 40% in size
How it was run: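 DPX-2 HepG2 cells carrying a PXR response element and CYP3A4-promoter luciferase construct, treated with compounds 24 hr at 37C. Then P450-Glo CYP3A4 Luciferin-IPA substrate (3uM final) for 3 hr at 37C, One-Glo added, luminescence read.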

[15] = target: Nuclear receptor subfamily 1 group I member 2 (Homo sapiens) (UniProt O75469); test: Human pregnane X receptor (PXR) activation by small molecules, qHTS assay (AID 1346985); note: nearly all actives have a fitted effect of over 40% in size
How it was run: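 DPX-2 cells (HepG2 co-transfected with a PXR response element and a CYP3A4-promoter luciferase construct) were seeded at 2,000 per well, rested 5 hr at 37C, then exposed to DMSO-dissolved compounds for 24 hr. Activation was read as luciferase luminescence.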

[16] = target: Thyrotropin-releasing hormone receptor (Homo sapiens) (UniProt P34981); test: qHTS assay to identify small molecule agonists of the thyrotropin-releasing hormone receptor (TRHR) signaling pathway (AID 1346891; calls by dose curve;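 note: HEK293 cells expressing TRHR with calcium dye readout; series mostly up to about 58 µM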)
Sequence of Thyrotropin-releasing hormone receptor (Homo sapiens) (P34981 whole entry, looked up): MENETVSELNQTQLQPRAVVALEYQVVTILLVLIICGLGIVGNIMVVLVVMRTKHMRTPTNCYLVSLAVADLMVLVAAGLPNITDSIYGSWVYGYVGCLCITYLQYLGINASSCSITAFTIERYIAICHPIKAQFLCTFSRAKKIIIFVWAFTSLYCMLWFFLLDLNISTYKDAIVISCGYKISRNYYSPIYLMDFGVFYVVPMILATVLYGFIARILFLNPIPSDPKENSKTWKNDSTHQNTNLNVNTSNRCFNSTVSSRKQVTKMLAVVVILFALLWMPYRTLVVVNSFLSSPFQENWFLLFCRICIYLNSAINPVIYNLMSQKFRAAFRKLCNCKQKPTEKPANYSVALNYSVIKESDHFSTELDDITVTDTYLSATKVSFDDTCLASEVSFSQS
How it was run: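 Compounds were tested as agonists at 15 concentrations, in triplicate, on TRHR-Hek293 cells; calcium-sensitive dye fluorescence was recorded for 3 min following addition.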

Row | SMILES | Potency [1] | Potency [2] | Potency [3] | Potency [4] | Potency [5] | Potency [6] | Potency [7] | Potency [8] | Potency [9] | Potency [10] | Potency [11] | Potency [12] | max activation [13] | outcome [14] | outcome [15] | Potency [16]
1 | Nc1c(S(=O)(=O)O)cc(Br)c2c1C(=O)c1ccccc1C2=O | 31.3 µM (active) and 27.3 µM (active) | inactive | 48.6 µM (active) | inactive and 48.6 µM (active) | inactive and 48.6 µM (active) | inactive | inactive | 16.3 µM (active) and 7.96 µM (active) | 3.24 µM (active) and 2 µM (active) | inactive | inactive |  |  |  |  | 
2 | O=[N+]([O-])c1cc(N(CCO)CCO)ccc1NCCO | 30.6 µM (active) | inactive | 27.3 µM (active) and 30.6 µM (active) | 30.6 µM (active) and 48.6 µM (active) | inactive | 39.8 µM (active) and 31.7 µM (active) | 22.4 µM (active) and 39.9 µM (active) | 35.5 µM (active) and 39.9 µM (active) | 35.5 µM (active) and 35.6 µM (active) | inactive | 35.5 µM (active) and 39.9 µM (active) | inactive |  |  |  | 
3 | CC1=C(CC(=O)O)c2cc(F)ccc2/C1=C\c1ccc(S(C)=O)cc1 (stereo unspecified) | inactive |  | inactive | inactive | 21.7 µM (active) and inactive | 35.6 µM (active) and 34.7 µM (active) | 7.96 µM (active) and 8.71 µM (active) | 50.2 µM (active) and inactive | 35.6 µM (active) | inactive |  | inactive | -1.51% (inactive) | inactive | inactive | 
4 | Oc1ccc2ccccc2c1 | inactive | inactive |  | inactive |  |  |  |  |  | inactive |  | inactive |  |  |  | 
5 | CCCCC/C=C\C/C=C\CCCCCCCC(=O)OC | inactive | inactive | inactive and 61.1 µM (active) | inactive | 67.8 µM (active) and 61.1 µM (active) | 35.6 µM (active) | 55.8 µM (active) and 11.2 µM (active) | 35.2 µM (active) and 7.96 µM (active) | 35.6 µM (active) | inactive | inactive and 7.1 µM (active) | inactive |  |  |  | 
6 | CC1COc2ccccc2N1C(=O)C(Cl)Cl (stereo unspecified) | 39.8 µM (active) |  |  | 61 µM (active) and 27.3 µM (active) | 61 µM (active) and 54.4 µM (active) | 15.9 µM (active) and inactive | 7.09 µM (active) and 6.32 µM (active) | 15.9 µM (active) and 28.2 µM (active) | 79.5 µM (active) and inactive | inactive |  |  |  |  |  | inactive
7 | CN(C)c1ccc(C(=N)c2ccc(N(C)C)cc2)cc1 | 17.8 µM (active) and 23.4 µM (active) | 2.4 µM (active) and inactive |  | 42.7 µM (active) and 46.7 µM (active) | 2.14 µM (active) and 14.8 µM (active) | 125 nM (active) and 76.7 nM (active) | 5.57 µM (active) and 15.3 µM (active) | inactive | 17.6 µM (active) and 21.6 µM (active) | 48.4 µM (active) | 39.4 µM (active) | inactive |  |  |  | 
8 | CC(C)(C)C(=O)C1C(=O)c2ccccc2C1=O | 50.1 µM (active) | inactive | 27 µM (active) and 43.3 µM (active) | 60.5 µM (active) | 60.5 µM (active) and inactive | inactive | 35.3 µM (active) and inactive | 22.2 µM (active) and 25.2 µM (active) | 31.4 µM (active) | inactive | 28 µM (active) | inactive |  |  |  | 
9 | OC[C@@H](O)[C@@H](O)[C@H](O)[C@@H](O)CO | inactive | inactive |  | inactive | inactive | inactive | inactive | inactive | inactive | inactive | inactive | inactive |  |  |  | 
10 | CS(=O)(=O)c1ccc([C@@H](O)[C@@H](CO)NC(=O)C(Cl)Cl)cc1 | inactive | inactive | inactive | inactive | inactive | 64.1 µM (active) and inactive | 28.6 µM (active) and 17.4 µM (active) | inactive | inactive | inactive | inactive | inactive | -0.108% (inactive) | inactive | inactive | 
11 | CCCCCCCCCC(=O)O | inactive |  |  | inactive | inactive | inactive | inactive | 74.8 µM (active) | inactive | inactive | inactive |  |  |  |  | inactive
12 | CCCCCCCCCCC=CC1CC(=O)OC1=O (stereo unspecified) | inactive |  | inactive | inactive | inactive |  | 45 µM (active) and inactive | 71.4 µM (active) and 39.9 µM (active) | inactive | inactive | inactive | inactive |  |  |  | 
